Many of the other results were omitted from the sample, so hits are more common in it than they were.
ALOX12 inh: Primary qHTS assay for inhibitors of human arachidonate 12S-lipoxygenase (ALOX12): Round 2; Polyunsaturated fatty acid lipoxygenase ALOX12 (Homo sapiens), P18054; Potency, µM (highest dose often 108 µM), for the others: top-dose activity change, negative = inhibition, usual class: inhibitors; 580,000 compounds, 1.1% hits; purified 12hLO, xylenol orange hydroperoxide absorbance; AID 1671190, 2021; also: potency is read from the fitted curve at half-maximal effect
Target sequence (P18054 whole entry, looked up): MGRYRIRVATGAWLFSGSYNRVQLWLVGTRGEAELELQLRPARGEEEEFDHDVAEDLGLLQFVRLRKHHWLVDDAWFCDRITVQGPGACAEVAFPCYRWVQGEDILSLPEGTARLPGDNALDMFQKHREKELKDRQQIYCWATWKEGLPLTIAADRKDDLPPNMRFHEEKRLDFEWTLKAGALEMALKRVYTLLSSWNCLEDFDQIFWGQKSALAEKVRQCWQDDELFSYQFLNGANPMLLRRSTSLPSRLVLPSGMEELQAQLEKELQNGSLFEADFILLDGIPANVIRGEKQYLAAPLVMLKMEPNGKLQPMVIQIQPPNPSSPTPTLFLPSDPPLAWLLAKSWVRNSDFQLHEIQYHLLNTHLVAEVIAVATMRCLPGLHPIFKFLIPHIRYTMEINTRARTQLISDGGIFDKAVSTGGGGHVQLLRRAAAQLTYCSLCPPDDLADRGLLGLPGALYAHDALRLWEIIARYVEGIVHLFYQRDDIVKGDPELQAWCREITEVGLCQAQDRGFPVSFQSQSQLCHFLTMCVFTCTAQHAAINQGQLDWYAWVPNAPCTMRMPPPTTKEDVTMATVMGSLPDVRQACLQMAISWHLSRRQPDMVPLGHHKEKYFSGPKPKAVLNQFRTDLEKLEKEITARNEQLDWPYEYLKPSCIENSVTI
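Purified human 12hLO (150 nM final) in 25 mM Hepes, 0.01% Triton X-100, pH 7.0 was preincubated 15 min at room temperature with compound. Then 40 uM arachidonic acid was added, 30 min. Hydroperoxide was read by Fe-XO absorbance ratio 573/405 nm.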
HT1080-NT tox: qHTS for induction of synthetic lethality in tumor cells producing 2HG: qHTS for the HT-1080-NT fibrosarcoma cell line. HT-1080-NT fibrosarcoma viability, CellTiter-Glo ATP luminescence, 48 h. Potency, µM (highest dose often 46.1 µM), for the others: at the highest dose activity, negative = less viability, usual class: cytotoxic. 360,000 compounds, 1.6% hits;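 also: NT is the 2HG producing partner of a matched IDH1 knockdown line; potency is read from the fitted curve at half-maximal effect; 0% = DMSO-treated cells and -100% = media-only wells without cells; nearly all actives have a fitted effect of over 55% in size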
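Fibrosarcoma NT cells, 750 per well in 5% FBS RPMI, were exposed to compound for 48 hours. Viability: CellTiter-Glo luminescence.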
IL-1B inflam inh: qHTS for Inhibitors of Inflammasome Signaling: IL-1-beta AlphaLISA Primary Screen | 360,000 compounds, 4.7% hits | activity change, % at 57.5 µM | THP-1 LPS/ATP IL-1B secretion, AlphaLISA, 16 h; hits give low values; in the data active = activity change below about -50%; inconclusive = mostly about -30% to -49%
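THP-1 cells pretreated 1 hr with compounds (up to 57.5 uM final), then stimulated with LPS (250 ng/mL final) plus ATP (1.25 mM final); secreted IL-1B measured by AlphaLISA after 16 hr, decreased signal indicating inhibition.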
TDP1 cell noCPT: qHTS for Inhibitors of human tyrosyl-DNA phosphodiesterase 1 (TDP1): qHTS in cells in absence of CPT; 420,000 compounds, 15% hits; AID 686978, 2013; DT40 Tdp1-/- hTDP1 cells, no CPT, ATP luminescence, 48 h; Potency, µM (series often up to 46.2 µM), for inactives: at the top dose activity change, negative = growth inhibition, hits mostly inhibitors; also: potency is read from the fitted curve at half-maximal effect; nearly all actives have a fitted effect of over 55% in size
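Seeded 400 DT40-hTDP1 cells/well (vehicle DMSO, no 20 nM CPT); pinned compounds; ≥48 hr at 37 °C; CellTiter-Glo luminescence as viability measure.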
DT40 TDP1 CPT: qHTS for Inhibitors of human tyrosyl-DNA phosphodiesterase 1 (TDP1): qHTS in cells in presence of CPT; Potency, µM (doses to about 46.2 µM), for inactives: at the top dose activity change, negative = growth inhibition, hits mostly inhibitors; AID 686979, 2013; 420,000 compounds, 12% hits; chicken DT40 Tdp1-/-;hTDP1 cells + 20 nM CPT, ATP luminescence, 48 h; also: potency is read from the fitted curve at half-maximal effect; nearly all actives have a fitted effect of over 55% in size
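Chicken DT40 Tdp1-/- cells stably complemented with human TDP1 were seeded at 400 cells/well in medium containing 20 nM camptothecin, exposed to pin-transferred compounds, and grown at 37 °C for at least 48 hr. Viability was read as ATP luminescence.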
HT1080 IDH1KD tx: qHTS for induction of synthetic lethality in tumor cells producing 2HG: qHTS for the HT-1080-IDH1KD cell line; HT-1080 IDH1 knockdown viability, ATP luminescence, 48 h; Potency, µM (top dose mostly 46.1 µM), without a hit: at the top dose activity, negative = toxicity, usual class: cytotoxic; 360,000 compounds, 2% hits;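 also: potency is read from the fitted curve at half-maximal effect; 0% = DMSO wells and -100% = cell-free medium wells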
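HT-1080-IDH1KD cells (IDH1 knocked down), 750/well in RPMI with 5% FBS, treated with compound 48 h at 37 degrees C. Viability by CellTiter-Glo luminescence, normalised to DMSO and no-cell wells; concentration-response curves classed.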
Numbers without * were called inactive; i = inactive; u = inconclusive; x = no result given; ! = not active in a repeat; [ ] = dose if it differs, or a comment. Unless noted, calls follow the shape of the dose curve; as a rule, active = well fitted curve in the direction sought with a large enough effect; inconclusive = small, poorly fitted or top-dose-only effect, or another doubt; inactive = no such curve, though single readings can be large; an effect the other way counts as inactive or inconclusive. Unless noted, % is scaled to controls: 0 for no effect and ±100 for the full control effect.

SMILES | ALOX12 inh | HT1080-NT tox | IL-1B inflam inh | TDP1 cell noCPT | DT40 TDP1 CPT | HT1080 IDH1KD tx
COc1cc(NC(=O)N2CCC3(CC2)Nc2ccccc2-n2cccc23)cc(OC)c1OC | 0% | x | x | u | 21µM* | x
CCN(C[C@H]1N[C@@](Cc2ccccc2)(C(=O)OC)[C@H]2C(=O)N(Cc3ccccc3)C(=O)[C@@H]12)S(=O)(=O)c1ccc(C)cc1 | -17% | 15% | -25 | 21µM* | 16µM* | 4%
Cc1ccccc1CN(C)C(C)C(=O)Nc1ccccc1F (configuration not stated) | 5% | -5% | 0 | 26µM* | u | -5%
O=C(O)Cn1c(=O)c2c(ncn2Cc2ccccc2)n(Cc2ccccc2)c1=O | -2% | x | x | x | x | x
Cc1cccc(-n2ncc(C(=O)N3CCOCC3)c2C2CCN(C(=O)OC(C)(C)C)CC2)c1 | -1% | x | x | -7% | -11% | x
COc1ccc(CCC(=O)Nc2ccc(-c3noc(-c4ccc(OC)c(OC)c4)n3)cc2)cc1 | -9% | -7% | 17 | u | -28% | 0%
CC(C)c1nn(C)c2c1C(c1cccc3c1OC(C)(C)C3)CC(=O)N2 (configuration not stated) | 19% | x | x | x | x | x
N#Cc1ccc2c(=O)n(-c3ccccc3)sc2c1 | 0.45µM* | 9% | 24 | 2.6µM* | 3.3µM* | -4%
Cc1ccc(C)c(N2CCN(c3ccc4cc(S(=O)(=O)N5CCCCC5)ccc4n3)CC2)c1 | u | -5% | 26 | u | u | 13%
O=C(Cc1csc(NC(=O)Nc2cccc(Cl)c2)n1)NCc1cccnc1 | 0% | 4% | u | u | -23% | 4%
NC(Cc1ccc(Cl)cc1)c1csc(Nc2ccc(C(=O)NCCCO)cn2)n1 (configuration not stated) | -2% | 15µM* | 0 | u | u | u
Cc1cccc(N2C(=O)N(Cc3cc(=O)n4ccccc4n3)c3ccccc3S2(=O)=O)c1 | u | x | x | 26µM* | u | x
CN(C)S(=O)(=O)c1ccc(Cl)c(NC(=O)CN2CCN(c3ccccn3)CC2)c1 | 8% | 14% | 28 | 23µM* | u | 18%
Cc1ccc(C(C)C)c(OCc2ccc(C(=O)N/N=C/c3ccc(O)cc3O)cc2)c1 | -9% | 6.5µM* | 51 | 18µM* | u | 2.9µM*
CN(C(=O)CSc1nc2c(c(=O)[nH]1)CCCC2)c1ccccc1 | -1% | x | x | -28% | 9.2µM* | x
O=C1/C(=C/c2ccc(O)cc2)COc2ccccc21 | 3% | u | -104* | -17% | 0% | u
CC(C)C(CNc1ccc2nnnn2n1)N1CCN(C)CC1 (configuration not stated) | -1% | x | x | x | x | x
CCn1ncc(CN2CCCC(C(=O)Nc3cccc(-c4cc5ccccc5[nH]4)c3)C2)c1C (configuration not stated) | -24% | u | -94* | u | 21µM* | u
Cc1[nH]n(-c2ccccc2)c(=O)c1C(=O)c1ccc(Cl)cc1 | u | u | 77 | u | u | -29%
Cc1cc(O)c(C(C)C)cc1C1(c2cc(C(C)C)c(O)cc2C)OC(=O)c2ccccc21 | u | 8.2µM* | -99* | 9.2µM* | 15µM* | 16µM*
COc1ccc(/C=N/NC(=O)c2cccc([N+](=O)[O-])c2)cc1OS(=O)(=O)c1ccc(C)cc1 | 0% | u | 16 | 2.6µM* | 4.1µM* | u
CCOc1ccc(CCC2CCN(C(=O)Nc3ccccc3)CC2)cc1 | -2% | x | x | x | x | x
COC(=O)C1=CN(c2ccc(N3CCOCC3)cc2)C(N)=C(C#N)C1c1ccc(-c2ccccc2)cc1 (configuration not stated) | -4% | -2% | 7 | 5.8µM* | 7.3µM* | -23%
CN(C)C(=O)C1CCCN1c1ncnc2ccccc12 (configuration not stated) | 11% | x | x | x | x | x
Cc1cc(O)cc(=O)n1-c1cccc(Br)c1 | 3% | x | x | x | x | x
SMILES | ALOX12 inh | HT1080-NT tox | IL-1B inflam inh | TDP1 cell noCPT | DT40 TDP1 CPT | HT1080 IDH1KD tx
COc1cc(CNC(=O)c2ccc(NC(=O)N3CCCCc4ccccc43)cc2)cc(OC)c1OC | -6% | x | x | 10µM* | 18µM* | x
Cc1cnc(CN2CCC3(CCC(=O)N(CCCO)C3)CC2)[nH]1 | 108% | x | x | x | x | x
CS(=O)(=O)c1ccccc1C(=O)N(CCc1ccccc1)Cc1ccccc1 | -14% | -6% | 0 | -29% | -19% | -7%
CCN(CC)c1ccc2c(C)cc(=O)oc2c1 | -12% | x | 2 | -9% | 0% | x
COc1ccc(NC(=O)C2(C)CCN2Cc2csc3ccccc23)cc1OC (configuration not stated) | -4% | -23% | -15 | 15µM* | 15µM* | u
CCCC(=O)N1CC(=O)Nc2ccc(C)cc2C1c1ccccc1 (configuration not stated) | -5% | 9% | 30 | -5% | 5% | 13%
COc1ccc(NC(=O)c2cc(-c3ccccc3Cl)on2)cc1 | -3% | 0% | -5 | u | -3% | 1%
Cc1ccc(NC(=O)CSCC(=O)Nc2cc(C(F)(F)F)ccc2N2CCOCC2)cc1 | x | -8% | -5 | 21µM* | 18µM* | -27%
CCOC(=O)C(=O)NCC(c1cccs1)S(=O)(=O)c1ccc(Cl)cc1 (configuration not stated) | -24% | -1% | 21 | 10% | -4% | 13%
Cc1ccc(CNc2ncnc3cc(Cl)ccc23)o1 | u | -5% | -18 | 13µM* | 10µM* | -3%
COc1ccc(C(=O)/C=C/c2ccccc2C(F)(F)F)cc1 | -9% | u | -73* | 23µM* | 29µM* | u
CC(C1CC2CCC1C2)n1c(-c2cccs2)n[nH]c1=S (configuration not stated) | 45µM* | -26% | 23 | u | u | -19%

Assay outcomes: PubChem, National Center for Advancing Translational Sciences (NCATS)
